Test results taken from PMC11624278.

Legend:
Assay in all cases: cross-link between two proteins; affinity purification or IP with mass spectrometry; cross-linking mass spectrometry
Calreticulin = Calreticulin (UniProt P14211)
Integrin alpha-3 = Integrin alpha-3 (UniProt Q62470)
Integrin alpha-5 = Integrin alpha-5 (UniProt P11688)

Measured: listed as a hit

UniProt P14211, sequence (P14211 whole entry): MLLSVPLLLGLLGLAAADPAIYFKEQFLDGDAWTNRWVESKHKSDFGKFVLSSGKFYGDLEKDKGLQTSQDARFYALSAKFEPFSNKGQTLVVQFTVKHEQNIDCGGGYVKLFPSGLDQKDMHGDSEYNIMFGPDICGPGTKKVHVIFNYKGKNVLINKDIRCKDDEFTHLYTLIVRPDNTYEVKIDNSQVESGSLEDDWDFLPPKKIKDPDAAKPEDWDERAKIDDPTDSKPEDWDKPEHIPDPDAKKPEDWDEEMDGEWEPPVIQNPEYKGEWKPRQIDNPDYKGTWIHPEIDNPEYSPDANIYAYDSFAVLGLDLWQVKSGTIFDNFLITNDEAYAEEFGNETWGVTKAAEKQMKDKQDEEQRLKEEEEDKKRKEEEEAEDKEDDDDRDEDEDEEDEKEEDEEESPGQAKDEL
UniProt Q62470, sequence (Q62470 whole entry): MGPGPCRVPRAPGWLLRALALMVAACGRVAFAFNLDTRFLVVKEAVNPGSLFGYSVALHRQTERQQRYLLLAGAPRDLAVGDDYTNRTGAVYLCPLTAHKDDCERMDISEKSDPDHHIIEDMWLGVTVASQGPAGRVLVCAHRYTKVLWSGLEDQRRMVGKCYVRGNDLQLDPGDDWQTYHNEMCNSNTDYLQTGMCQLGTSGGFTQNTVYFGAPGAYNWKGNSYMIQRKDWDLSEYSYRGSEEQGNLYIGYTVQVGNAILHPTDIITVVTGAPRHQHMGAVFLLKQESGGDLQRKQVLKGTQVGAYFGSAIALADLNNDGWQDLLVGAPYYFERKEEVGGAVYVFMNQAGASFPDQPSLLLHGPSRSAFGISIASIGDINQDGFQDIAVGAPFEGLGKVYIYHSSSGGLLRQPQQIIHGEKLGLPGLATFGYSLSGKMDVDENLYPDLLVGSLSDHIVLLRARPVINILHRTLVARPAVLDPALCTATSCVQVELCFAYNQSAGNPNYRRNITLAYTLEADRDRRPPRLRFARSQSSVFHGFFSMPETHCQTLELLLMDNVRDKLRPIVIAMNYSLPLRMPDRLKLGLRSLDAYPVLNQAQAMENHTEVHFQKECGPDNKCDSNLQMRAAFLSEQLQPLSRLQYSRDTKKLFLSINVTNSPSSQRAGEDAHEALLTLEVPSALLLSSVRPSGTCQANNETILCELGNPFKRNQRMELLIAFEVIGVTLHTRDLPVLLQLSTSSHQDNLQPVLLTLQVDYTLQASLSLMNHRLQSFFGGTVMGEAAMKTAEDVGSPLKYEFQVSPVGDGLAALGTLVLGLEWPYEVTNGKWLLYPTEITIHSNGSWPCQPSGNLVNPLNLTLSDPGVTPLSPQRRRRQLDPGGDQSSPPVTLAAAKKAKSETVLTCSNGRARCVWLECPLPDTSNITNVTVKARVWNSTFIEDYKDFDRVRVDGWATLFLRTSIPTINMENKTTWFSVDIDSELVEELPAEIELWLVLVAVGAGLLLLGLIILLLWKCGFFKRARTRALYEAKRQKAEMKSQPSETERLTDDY
UniProt P11688, sequence (P11688 whole entry): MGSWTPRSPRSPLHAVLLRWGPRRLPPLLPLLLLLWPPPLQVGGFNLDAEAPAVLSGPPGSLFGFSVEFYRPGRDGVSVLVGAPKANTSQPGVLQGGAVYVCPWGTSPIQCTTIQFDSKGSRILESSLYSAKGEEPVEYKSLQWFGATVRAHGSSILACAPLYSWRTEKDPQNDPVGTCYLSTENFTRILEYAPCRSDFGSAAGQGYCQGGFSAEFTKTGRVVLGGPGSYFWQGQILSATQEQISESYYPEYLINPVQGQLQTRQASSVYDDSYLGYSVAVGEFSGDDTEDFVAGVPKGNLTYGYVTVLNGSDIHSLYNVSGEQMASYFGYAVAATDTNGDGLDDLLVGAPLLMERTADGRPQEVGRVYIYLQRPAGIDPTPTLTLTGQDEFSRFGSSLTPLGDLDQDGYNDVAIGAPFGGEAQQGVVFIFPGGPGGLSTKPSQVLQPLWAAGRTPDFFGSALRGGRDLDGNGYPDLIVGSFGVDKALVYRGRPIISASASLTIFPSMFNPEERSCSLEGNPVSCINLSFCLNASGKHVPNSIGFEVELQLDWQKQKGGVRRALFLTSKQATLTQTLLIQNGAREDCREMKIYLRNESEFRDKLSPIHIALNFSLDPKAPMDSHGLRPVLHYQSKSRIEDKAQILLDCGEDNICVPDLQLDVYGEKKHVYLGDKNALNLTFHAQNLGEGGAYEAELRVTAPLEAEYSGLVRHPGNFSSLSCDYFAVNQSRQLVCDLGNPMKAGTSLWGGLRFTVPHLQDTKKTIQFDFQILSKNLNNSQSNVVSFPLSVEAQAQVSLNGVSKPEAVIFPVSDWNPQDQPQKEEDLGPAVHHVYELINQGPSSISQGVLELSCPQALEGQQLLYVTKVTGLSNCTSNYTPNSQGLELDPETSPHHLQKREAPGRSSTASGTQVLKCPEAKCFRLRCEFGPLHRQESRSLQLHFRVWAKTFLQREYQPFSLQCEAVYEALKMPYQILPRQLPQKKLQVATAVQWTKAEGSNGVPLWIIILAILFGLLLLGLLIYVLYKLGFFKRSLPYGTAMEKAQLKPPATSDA

Integrin beta-1, P09055
yes: all assays above
